Reference: PubChem BioAssay
Where “and” joins values, the source holds several entries; their conditions need not be identical. Equal entries are not always repeated. Calls of active or inactive are those of the source.

How the values were obtained:
[1] = binders of probe aFSTL3 on microarray, primary screen, stem cell growth factor project, biochemical, small-molecule microarray, fluorescence 635/667 (AID 1064); conditions: higher = more signal;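 note: measures binding of the biotinylated anti-FSTL3 antibody to printed compounds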
[2] = binders from COS7 lysate, DM2A8 probe, primary screen, torsin A project, cell lysate, small-molecule microarray, fluorescence 635/667 (AID 1065); conditions: higher = more signal, COS7 lysate expressing mutant human TOR1A
[3] = binders of probe aFGF2 on microarray, primary screen, stem cell growth factor project, biochemical, small-molecule microarray, fluorescence 635/667 (AID 1067); conditions: higher = more signal;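 note: measures binding of biotinylated aFGF2 protein to printed compounds on slides; z-score merges feature fluorescence and signal-to-noise across triplicate slides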
[4] = binders of probe aFGF10 on microarray, primary screen, stem cell growth factor project, biochemical, small-molecule microarray, fluorescence 635/667 (AID 1071); conditions: higher = more signal;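 note: score merges 667 nm spot intensity and signal to noise from triplicate slides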
[5] = target: Neurogenic locus notch homolog protein 2 (Homo sapiens) (UniProt Q04721); experiment: Notch2 binders on small-molecule microarrays, primary screen, biochemical, small-molecule microarray, 635 nm fluorescence, stem cell growth factors (AID 1073); conditions: Notch2 binding, higher = more signal
Chain of Neurogenic locus notch homolog protein 2 (Homo sapiens) (Q04721 whole entry, looked up, canonical isoform): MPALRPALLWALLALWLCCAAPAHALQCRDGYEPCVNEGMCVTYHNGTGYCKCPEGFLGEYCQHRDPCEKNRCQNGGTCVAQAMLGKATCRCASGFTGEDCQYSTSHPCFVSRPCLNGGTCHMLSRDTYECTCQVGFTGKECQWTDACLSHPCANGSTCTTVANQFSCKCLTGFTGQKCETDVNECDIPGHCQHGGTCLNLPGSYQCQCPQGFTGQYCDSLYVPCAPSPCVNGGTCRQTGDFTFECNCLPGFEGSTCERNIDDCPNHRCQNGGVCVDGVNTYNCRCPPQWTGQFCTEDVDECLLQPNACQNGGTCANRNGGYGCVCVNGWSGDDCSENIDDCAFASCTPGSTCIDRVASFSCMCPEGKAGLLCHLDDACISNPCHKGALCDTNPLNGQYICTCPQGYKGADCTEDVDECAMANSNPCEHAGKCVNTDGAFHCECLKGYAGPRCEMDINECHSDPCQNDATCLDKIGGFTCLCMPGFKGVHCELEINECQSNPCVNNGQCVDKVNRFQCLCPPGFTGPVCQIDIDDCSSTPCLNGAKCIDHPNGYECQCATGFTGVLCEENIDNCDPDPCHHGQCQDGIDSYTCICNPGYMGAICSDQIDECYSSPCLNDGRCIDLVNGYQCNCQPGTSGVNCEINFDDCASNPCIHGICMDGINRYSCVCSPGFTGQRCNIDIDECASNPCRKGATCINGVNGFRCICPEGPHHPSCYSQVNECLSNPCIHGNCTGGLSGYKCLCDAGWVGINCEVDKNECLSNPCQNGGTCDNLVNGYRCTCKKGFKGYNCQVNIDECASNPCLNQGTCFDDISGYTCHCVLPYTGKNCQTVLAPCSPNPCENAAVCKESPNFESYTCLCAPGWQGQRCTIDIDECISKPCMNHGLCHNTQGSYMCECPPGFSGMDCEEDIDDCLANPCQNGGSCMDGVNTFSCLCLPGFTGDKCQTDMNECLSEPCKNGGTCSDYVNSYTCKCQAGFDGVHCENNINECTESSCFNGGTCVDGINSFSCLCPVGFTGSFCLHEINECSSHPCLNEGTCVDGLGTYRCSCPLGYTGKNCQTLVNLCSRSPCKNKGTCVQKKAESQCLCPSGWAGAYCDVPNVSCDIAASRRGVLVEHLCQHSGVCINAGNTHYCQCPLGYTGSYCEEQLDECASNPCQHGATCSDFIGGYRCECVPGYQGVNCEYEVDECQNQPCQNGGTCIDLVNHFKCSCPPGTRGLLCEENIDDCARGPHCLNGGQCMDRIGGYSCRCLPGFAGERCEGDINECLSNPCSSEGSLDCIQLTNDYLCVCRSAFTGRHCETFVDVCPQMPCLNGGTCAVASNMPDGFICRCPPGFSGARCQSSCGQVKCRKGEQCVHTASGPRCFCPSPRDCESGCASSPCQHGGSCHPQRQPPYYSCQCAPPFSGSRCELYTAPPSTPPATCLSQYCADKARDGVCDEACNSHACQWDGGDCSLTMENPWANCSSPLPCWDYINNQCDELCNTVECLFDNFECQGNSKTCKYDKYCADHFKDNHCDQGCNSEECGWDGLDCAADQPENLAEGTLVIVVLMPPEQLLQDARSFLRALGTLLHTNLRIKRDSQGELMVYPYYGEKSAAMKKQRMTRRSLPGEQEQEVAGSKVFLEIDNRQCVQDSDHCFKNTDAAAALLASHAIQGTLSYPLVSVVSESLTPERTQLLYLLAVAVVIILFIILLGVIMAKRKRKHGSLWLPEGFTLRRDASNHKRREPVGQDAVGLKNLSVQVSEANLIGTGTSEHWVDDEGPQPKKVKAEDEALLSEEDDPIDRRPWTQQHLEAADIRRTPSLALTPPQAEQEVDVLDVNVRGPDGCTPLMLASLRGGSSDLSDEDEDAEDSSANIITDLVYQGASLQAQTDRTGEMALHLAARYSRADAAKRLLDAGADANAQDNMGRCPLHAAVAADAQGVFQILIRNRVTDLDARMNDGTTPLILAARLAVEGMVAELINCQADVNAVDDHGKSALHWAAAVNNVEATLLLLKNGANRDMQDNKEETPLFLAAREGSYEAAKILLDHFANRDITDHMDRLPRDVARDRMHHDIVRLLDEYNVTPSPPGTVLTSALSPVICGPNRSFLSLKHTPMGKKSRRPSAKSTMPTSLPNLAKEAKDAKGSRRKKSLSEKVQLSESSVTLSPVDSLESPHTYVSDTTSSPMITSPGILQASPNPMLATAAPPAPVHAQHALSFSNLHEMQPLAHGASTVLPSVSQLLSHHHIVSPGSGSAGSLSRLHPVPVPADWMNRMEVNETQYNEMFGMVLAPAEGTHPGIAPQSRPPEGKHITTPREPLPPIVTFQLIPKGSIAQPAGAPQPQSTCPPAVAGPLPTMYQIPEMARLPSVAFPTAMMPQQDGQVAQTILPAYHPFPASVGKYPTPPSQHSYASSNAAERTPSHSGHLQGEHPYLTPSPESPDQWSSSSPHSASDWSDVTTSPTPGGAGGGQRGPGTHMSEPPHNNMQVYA

[6] = target: Pro-neuregulin-1, membrane-bound isoform (Homo sapiens) (UniProt Q02297); experiment: NRG1 binders on small-molecule microarrays, primary screen, psychiatric disease protein project, biochemical, small-molecule microarray, fluorescence 635/667 (AID 1075); conditions: NRG1 binding, 635 nm fluorescence, higher = more signal;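 note: score combines 667 nm spot fluorescence with signal to noise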
Chain of Pro-neuregulin-1, membrane-bound isoform (Homo sapiens) (Q02297 whole entry, looked up, the tested form may be a part, canonical isoform): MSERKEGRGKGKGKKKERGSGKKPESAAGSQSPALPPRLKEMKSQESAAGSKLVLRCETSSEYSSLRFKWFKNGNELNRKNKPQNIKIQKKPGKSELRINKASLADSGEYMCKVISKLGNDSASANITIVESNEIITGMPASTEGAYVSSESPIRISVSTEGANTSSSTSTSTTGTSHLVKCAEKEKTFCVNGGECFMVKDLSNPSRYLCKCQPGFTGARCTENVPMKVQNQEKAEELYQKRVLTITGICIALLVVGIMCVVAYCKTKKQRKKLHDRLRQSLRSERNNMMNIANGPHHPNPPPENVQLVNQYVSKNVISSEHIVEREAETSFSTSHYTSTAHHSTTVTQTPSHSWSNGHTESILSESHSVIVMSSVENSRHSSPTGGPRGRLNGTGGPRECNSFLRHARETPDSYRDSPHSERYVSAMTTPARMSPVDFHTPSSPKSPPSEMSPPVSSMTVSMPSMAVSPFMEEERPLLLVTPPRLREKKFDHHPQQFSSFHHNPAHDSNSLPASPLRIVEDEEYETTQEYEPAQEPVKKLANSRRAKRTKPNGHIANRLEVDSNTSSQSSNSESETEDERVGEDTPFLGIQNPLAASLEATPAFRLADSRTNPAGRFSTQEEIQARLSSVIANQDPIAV

[7] = tested on: Neuregulin-1 EGF-like domain; experiment: binders of neuregulin-1 EGF-like domain, primary screen, biochemical, small-molecule microarray, 635 nm fluorescence (AID 1081); conditions: small-molecule microarray binding, higher = more signal;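 note: binding of the protein to compounds printed on small-molecule microarray slides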
[8] = FRG1 promoter luciferase signal modulators, primary screen, FRG1 inhibition for FSHD, cell-based, C2C12 myotubes, firefly/Renilla luciferase, luminescence (AID 1084); conditions: higher = more signal, called active from +8 up or from −8 down
[9] = binders of probe aFST on microarray, primary screen, stem cell growth factor project, biochemical, small-molecule microarray, fluorescence 635/667 (AID 1086); conditions: higher = more signal;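 note: score merges 667 nm fluorescence with signal-to-noise of each printed compound spot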
[10] = binders of probe aHhip on microarray, primary screen, stem cell growth factor project, biochemical, small-molecule microarray, fluorescence 635/667 (AID 1087); conditions: higher = more signal;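 note: score merges spot fluorescence at 667nm with spot signal to noise ratio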
[11] = tested on: PRMT1 (protein arginine N-methyltransferase 1); experiment: PRMT1 binders on small-molecule microarrays, primary screen, biochemical, small-molecule microarray, 635 nm fluorescence (AID 1088); conditions: small-molecule microarray binding, higher = more signal;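 note: binding of Prmt1 protein to compounds spotted on small-molecule microarray slides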
[12] = yeast growth modulation, basal conditions, primary screen, YJM789 clinical isolate, OD600, 24 h (AID 1089);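 note: growth of clinical yeast isolate S. cerevisiae YJM 789 seeded 1000 cells per well; test concentration not given here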; conditions: S. cerevisiae YJM789 growth, higher = more signal, called active from +8 up or from −8 down
[13] = fission yeast growth modulation, primary screen, strain 972, OD600, 24 h, no modulator (AID 1090);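 note: basal condition with compound alone and no growth modifier present; test concentration not given here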; conditions: S. pombe 972 growth, higher = more signal, called active from +8 up or from −8 down
[14] = S. cerevisiae growth modulation with rapamycin, primary screen, strain BY4716, OD600, 96 h (AID 1091); conditions: higher = more signal, called active from +8 up or from −8 down; note: test concentration not given here
[15] = target: Torsin-1A-interacting protein 2 (Homo sapiens) (UniProt Q8NFQ8); experiment: LULL1 binders on small-molecule microarray, primary screen, cell lysate, human LULL1 lysate, 635/667 nm fluorescence (AID 1092); conditions: hLULL1 lysate binding, 635 nm fluorescence, higher = more signal;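 note: probe is lysate of COS7 cells overexpressing human LULL1; score merges per-feature 667 nm fluorescence with signal-to-noise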
Chain of Torsin-1A-interacting protein 2 (Homo sapiens) (Q8NFQ8 whole entry, looked up): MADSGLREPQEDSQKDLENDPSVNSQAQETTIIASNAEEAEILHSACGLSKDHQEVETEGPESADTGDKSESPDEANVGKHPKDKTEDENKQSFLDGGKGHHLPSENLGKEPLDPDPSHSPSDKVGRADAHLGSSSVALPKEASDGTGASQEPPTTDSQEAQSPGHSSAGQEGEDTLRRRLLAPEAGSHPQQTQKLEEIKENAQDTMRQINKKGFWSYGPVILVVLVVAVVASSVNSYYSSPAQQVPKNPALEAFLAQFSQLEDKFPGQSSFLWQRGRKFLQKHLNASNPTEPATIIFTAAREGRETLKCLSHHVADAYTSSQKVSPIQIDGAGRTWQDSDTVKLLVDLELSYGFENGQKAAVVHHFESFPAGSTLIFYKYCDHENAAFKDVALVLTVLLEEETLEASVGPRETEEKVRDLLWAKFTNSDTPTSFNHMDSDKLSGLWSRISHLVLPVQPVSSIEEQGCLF

[16] = E. coli growth modulation, two-sided OD650, primary screen, E. coli filamentation project, strain DRC41, 24 h (AID 1093); conditions: OD650, 24 h, higher = more signal, called active from +8 up or from −8 down;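 note: MC1000 strain lacking acrAB efflux and sulA so SOS filamentation is blocked; test concentration not given here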
[17] = small-molecule microarray binders of probe aLefty2, primary screen, biochemical, biotinylated probe, 635/667 nm fluorescence (AID 1094); conditions: higher = more signal;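 note: score merges spot fluorescence near 667 nm with spot signal-to-noise ratio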
[18] = tested on: Noggin (protein binding on small-molecule microarray); experiment: Noggin binders on small-molecule microarray, primary screen, biochemical, 635/667 nm fluorescence (AID 1095); conditions: 635 nm fluorescence, higher = more signal;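 note: score merges 667 nm feature fluorescence with signal to noise over triplicate slides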
[19] = target: Neurogenic locus notch homolog protein 3 (Homo sapiens) (UniProt Q9UM47); experiment: NOTCH3 binders on small-molecule microarray, primary screen, biochemical, 635/667 nm fluorescence (AID 1096); conditions: NOTCH3 binding, 635 nm fluorescence, higher = more signal
[20] = small-molecule microarray binders of probe aEGFR, primary screen, biochemical, biotinylated probe, 635/667 nm fluorescence (AID 1097); conditions: higher = more signal;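 note: probe is a biotinylated anti-EGFR antibody binding compounds printed on slides; score combines fluorescence near 667 nm and signal to noise of each spot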

Row | Structure (SMILES) | composite z-score [1] | composite z-score [2] | composite z-score [3] | composite z-score [4] | composite z-score [5] | composite z-score [6] | composite z-score [7] | z-score [8] | composite z-score [9] | composite z-score [10] | composite z-score [11] | z-score [12] | z-score [13] | z-score [14] | composite z-score [15] | z-score [16] | composite z-score [17] | composite z-score [18] | composite z-score [19] | composite z-score [20]
1 | CO[C@@H]1C=CCC(=O)N2CCC[C@H]2C(=O)OC[C@H](C)C(=O)OC[C@H]1C | -0.368 | 1.3 | -0.0676 | 0.0525 | -0.244 | -0.226 | 1.07 | 0.0531 (inactive) | 0.191 | 0.501 | 0.59 | 0.741 (inactive) | -0.295 (inactive) | -0.606 (inactive) | -0.246 | 0.714 (inactive) | -0.0693 | 1.41 | -0.13 | 0.163
2 | CC(CO)N1C(=O)[C@@H]2C3C(=O)OCCC=C[C@H]3OC23C=CCN(c2ccc(Cl)cc2)C(=O)[C@@H]13 (stereo not given in full) | 0.982 and -0.0072 | -0.821 and -1.3 | -0.0959 and -0.159 | -0.556 and -0.282 | -0.709 and 0.149 | -0.618 and 2 | 0.923 and 1.44 | 0.741 (inactive) and 1.08 (inactive) | -0.91 and 0.118 | 0.0053 and 0.0092 | -1.06 and 1.32 | 1.37 (inactive) and -1.45 (inactive) | 0.628 (inactive) and -1.21 (inactive) | 0.872 (inactive) and -0.713 (inactive) | -0.81 and 3.57 | 0.226 (inactive) and -0.379 (inactive) | 0.149 and -0.0998 | -2.2 and -0.556 | -1.43 and 0.107 | -0.186 and -0.0788
3 | Cc1cc2c(nc1C)CCCN2CC(C)ON=C[C@@H](C)[C@H](OCc1ccccc1)C(C)C (stereo not given in full) | -0.461 | 0.478 | -0.0724 | -0.0706 | -0.461 | -0.869 | -0.868 | -0.201 (inactive) | 0.374 | 0.102 | -1.37 | 0.481 (inactive) | 0.514 (inactive) | 1.24 (inactive) | -0.817 | 0.448 (inactive) | -0.134 | 0.41 | 0.298 | -0.068
4 | C[C@@H]1CC[C@H]2C(=O)N3[C@@H](CC[C@@H](C)[C@@H]3c3ccc(-c4ccco4)cc3)C(=O)N2[C@H]1c1ccc(-c2ccco2)cc1 | -0.23 and 1.14 | 0.762 and 1.98 | -0.0084 and -0.0668 | 0.906 and 1.16 | 0.422 and 1.15 | 0.992 and 0.667 | 1.29 and 1.3 | -0.248 (inactive) and 0.445 (inactive) | 0.443 and 1.26 | 0.132 and 0.259 | 1.56 and 1.49 | -0.0519 (inactive) and -0.0158 (inactive) | 0.453 (inactive) and -1.28 (inactive) | 0.849 (inactive) and -0.324 (inactive) | 2.17 and 0.787 | 0.196 (inactive) and 0.917 (inactive) | 0.0935 and 0.525 | 1.34 and 1.77 | 1.04 and 1.06 | 0.0374 and 0.181
5 | C=C(C)C(=O)OC[C@@H]1CN2[C@@H](CC[C@@H](C)[C@@H]2c2ccc(Br)cc2)C(=O)O1 | -0.577 | -0.275 | -0.083 | 0.733 | 0.636 | 0.776 | 1.1 | -0.889 (inactive) | 0.129 | -0.0645 | 0.819 | -0.792 (inactive) | -2.7 (inactive) | -1.52 (inactive) | 1.32 | 0.53 (inactive) | -0.247 | 0.314 | 0.259 | 0.0251
6 | CN1C(=O)C2CC=C([C@H]3Oc4ccccc4S(=O)(=O)N4CCC[C@@H]34)CC2C1=O (stereo not given in full) | -0.203 and -0.0284 | 0.157 and 0.0061 | -0.133 and -0.149 | 0.0694 and -0.0366 | -1.05 and -0.369 | 0.75 and -0.641 | 0.151 and -0.561 | 0.74 (inactive) and 1.05 (inactive) | -0.311 and -0.365 | -0.0645 and -0.123 | -0.525 and -1.12 | -0.243 (inactive) and 0.235 (inactive) | 0.0646 (inactive) and 0.0942 (inactive) | 0.579 (inactive) and 0.0211 (inactive) | -0.781 and -0.674 | 0.108 (inactive) and -0.089 (inactive) | -0.163 and -0.0719 | -0.487 and 0.281 | -0.977 and -1.16 | -0.199 and -0.165
7 | C=CCN(C(=O)C(c1cccs1)N(CCOCCO)C(=O)/C=C\C(=O)O)c1ccc(OC)cc1 (stereo not given) | -0.454 and 0.71 | -0.415 and -1.59 | -0.103 and -0.186 | -0.729 and -1.06 | -1.03 and -1.83 | -0.933 and -1.12 | -0.247 and -0.936 | -0.993 (inactive) and -0.205 (inactive) | -0.348 and -0.687 | -0.301 and -0.226 | -1.56 and -0.685 | -2.54 (inactive) and -0.463 (inactive) | -0.314 (inactive) and -2.05 (inactive) | -1.51 (inactive) and -0.835 (inactive) | -1.45 and -0.709 | 2.74 (inactive) and 2.71 (inactive) | -0.25 and -0.299 | -0.482 and -1.39 | -1.2 and -0.655 | -0.172 and -0.316
8 | CC(C)=CCCC(C)=CCON=C1C[C@@H](O)[C@@H](O)[C@@H]2[C@@H]3C(=O)N([C@@H](C)c4ccccc4)C(=O)[C@@H]3CC[C@H]12 | -0.372 | 0.384 | -0.044 | 0.573 | 0.744 | 1.13 | 0.751 | -0.763 (inactive) | 0.503 | 0.0627 | 1.13 | -1.23 (inactive) | -0.846 (inactive) | -0.989 (inactive) | 2.28 | -1.39 (inactive) | -0.0991 | 0.454 | 0.492 | -0.162
9 | C=CCN(C(=O)C(c1cccs1)N(CCOCCO)C(=O)/C=C\C(=O)O)C(C)(C)C (stereo not given) | 0.982 and 1.01 | -0.718 and -0.131 | -0.228 and -0.192 | -0.708 and -0.376 | -1.28 and -1.44 | -0.395 and -0.988 | 0.484 and 0.745 | -0.0773 (inactive) and -0.143 (inactive) | -0.78 and -1.06 | -0.277 and -0.169 | -1.16 and -0.597 | 0.592 (inactive) and 0.385 (inactive) | -1.35 (inactive) and -0.863 (inactive) | 0.103 (inactive) and 0.0577 (inactive) | -2.06 and 0.15 | 1.41 (inactive) and 0.711 (inactive) | -0.0674 and -0.167 | -1.85 and -2.31 | -1.9 and -0.936 | -0.277 and -0.339
10 | CCOC(=O)NN=C1C[C@@H](O)[C@@H](O)[C@@H]2[C@@H]3C(=O)N(Cc4ccc5c(c4)OCO5)C(=O)[C@@H]3CC[C@@H]12 | -0.441 | 0.16 | -0.121 | 0.505 | 0.34 | 0.416 | 0.858 | -0.544 (inactive) | 0.16 | 0.007 | 0.365 | 0.282 (inactive) | -0.117 (inactive) | -0.135 (inactive) | 2.14 | 0.234 (inactive) | -0.148 | 0.0857 | -0.209 | -0.148
11 | CC(CO)N1C(=O)[C@@H]2C3C(=O)OCCC=C[C@H]3OC23C=CCN(C(C)(C)C)C(=O)[C@@H]13 (stereo not given in full) | 0.589 and 0.169 | -0.848 and -0.0168 | -0.158 and -0.0296 | -0.884 and 0.546 | -1.01 and 0.13 | -0.551 and 0.91 | 0.369 and 1.41 | 0.714 (inactive) and 0.355 (inactive) | -0.547 and -0.0366 | -0.134 and 0.0749 | -0.577 and 0.254 | 0.581 (inactive) and -1.45 (inactive) | 0.605 (inactive) and -0.779 (inactive) | 0.819 (inactive) and -0.544 (inactive) | -0.326 and 2.17 | -0.586 (inactive) and -0.513 (inactive) | -0.176 and 0.0028 | -0.808 and 0.16 | -0.431 and 0.289 | -0.295 and -0.117
12 | C=CCN(CCCCC)C(=O)C1N(CCOCCO)C(=O)C2C(C(=O)O)C3C=CC21O3 (stereo not given) | 0.555 and 0.963 | -0.771 and -0.902 | -0.191 and -0.283 | -1.87 | -0.459 and -2.05 | 0.17 and -0.496 | 0.891 and 1.05 | 0.306 (inactive) and 0.0282 (inactive) | -0.211 and -0.726 | -0.171 and -0.182 | -1.77 and -0.751 | 0.322 (inactive) and 0.513 (inactive) | 0.0056 (inactive) and 0.398 (inactive) | 0.912 (inactive) and 1.09 (inactive) | 0.0037 and 0.198 | -0.45 (inactive) and -0.546 (inactive) | -0.0617 and -0.142 | -1.17 and -2.1 | -0.574 and -1.05 | -0.275 and -0.367
